The text below walks through data of paper PMC7862700, “An all-to-all approach to the identification of sequence-specific readers for epigenetic DNA modifications on cytosine”.

Holding throughout (assay): DAPPL (digital affinity profiling via proximity ligation, sequencing); 10 mM Tris-HCl pH 7.5, 50 mM NaCl, 1 mM DTT, 4% glycerol, room temperature, 30 min; GST-TFs on glutathione beads, 16-mer random dsDNA library, 0.1% formaldehyde crosslink after washing; high values mean tight binding
For one experiment, the target named is T1, FEV (Homo sapiens, UniProt Q99581 1-238).
T1 sequence: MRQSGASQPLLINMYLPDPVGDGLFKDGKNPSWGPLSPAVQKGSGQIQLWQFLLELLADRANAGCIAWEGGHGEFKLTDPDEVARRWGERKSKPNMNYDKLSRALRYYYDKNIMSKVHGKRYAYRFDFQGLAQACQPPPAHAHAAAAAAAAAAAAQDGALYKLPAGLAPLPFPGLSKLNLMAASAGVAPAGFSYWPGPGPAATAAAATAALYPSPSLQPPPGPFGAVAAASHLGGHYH
The conditions noted are these: protein: recombinant; tags: N-terminal GST; dsDNA, one strand shown. Summed up: (§1)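 Binding signal is defined as a hexamer's read frequency for one factor over its frequency for the tag-only sample. To obtain reads, GST-fused human transcription factors were expressed in yeast, captured on glutathione beads, barcoded with DNA and pooled with that sample. Pools met 200 nmole of a 16-mer random double-stranded DNA library in Tris/NaCl/DTT/glycerol buffer for 30 min at room temperature before washing, 0.1% formaldehyde crosslinking, proximity ligation (BsaI/T4 ligase, 1 h, 37 °C), PCR and Illumina NextSeq500 sequencing.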

Another experiment has as its target ETV5 (Homo sapiens, UniProt P41161 1-510). Conditions: protein: recombinant; tags: N-terminal GST; dsDNA, one strand shown. Summed up:
as §1

The next experiment concerns the target HSF1 (Homo sapiens, UniProt Q00613 1-529). The conditions noted are these: protein: recombinant; tags: N-terminal GST; chain copies: 3; dsDNA, one strand shown. The method, boiled down: as §1
The next experiment concerns the target T2, SPIC (Homo sapiens, UniProt Q8N5J4 1-248).
T2 sequence: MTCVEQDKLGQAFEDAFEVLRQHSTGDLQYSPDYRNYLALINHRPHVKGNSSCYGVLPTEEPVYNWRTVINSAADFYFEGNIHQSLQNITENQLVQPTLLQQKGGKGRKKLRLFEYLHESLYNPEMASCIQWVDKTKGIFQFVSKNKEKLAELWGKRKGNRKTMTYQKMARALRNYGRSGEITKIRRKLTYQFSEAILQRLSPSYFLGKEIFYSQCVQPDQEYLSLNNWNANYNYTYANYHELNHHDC
Conditions: protein: recombinant; tags: N-terminal GST; dsDNA, one strand shown. Summed up: as §1

The target in another experiment is ELF4 (Homo sapiens, UniProt Q99607 1-663). Conditions: protein: recombinant; tags: N-terminal GST; dsDNA, one strand shown. The method, boiled down: as §1
For the next experiment, the target named is T3, ELK4 (Homo sapiens, UniProt P28324-2 1-405).
T3 sequence: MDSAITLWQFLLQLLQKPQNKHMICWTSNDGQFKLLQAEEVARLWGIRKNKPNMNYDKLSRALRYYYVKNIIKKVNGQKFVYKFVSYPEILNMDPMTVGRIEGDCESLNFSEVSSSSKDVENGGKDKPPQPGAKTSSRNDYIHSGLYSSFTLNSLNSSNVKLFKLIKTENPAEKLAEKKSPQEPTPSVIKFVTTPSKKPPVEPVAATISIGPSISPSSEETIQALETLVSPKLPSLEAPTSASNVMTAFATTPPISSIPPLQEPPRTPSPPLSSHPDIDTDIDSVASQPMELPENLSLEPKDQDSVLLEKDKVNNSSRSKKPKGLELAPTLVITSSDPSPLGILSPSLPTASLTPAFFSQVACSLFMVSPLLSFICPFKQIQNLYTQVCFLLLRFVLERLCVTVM
Conditions: protein: recombinant; tags: N-terminal GST; dsDNA, one strand shown. Summed up: as §1

Another experiment concerns the target T4, ETV2 (Homo sapiens, UniProt O00321 1-342).
T4 sequence: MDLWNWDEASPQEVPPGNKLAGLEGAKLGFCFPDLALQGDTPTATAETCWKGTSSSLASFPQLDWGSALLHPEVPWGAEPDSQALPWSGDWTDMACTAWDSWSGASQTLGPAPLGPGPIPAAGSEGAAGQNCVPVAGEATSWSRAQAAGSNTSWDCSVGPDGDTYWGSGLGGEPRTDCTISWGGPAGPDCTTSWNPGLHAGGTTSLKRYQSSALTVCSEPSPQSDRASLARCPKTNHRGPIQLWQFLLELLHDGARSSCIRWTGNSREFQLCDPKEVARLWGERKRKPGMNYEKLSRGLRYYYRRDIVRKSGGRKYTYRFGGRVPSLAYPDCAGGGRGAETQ
Conditions: protein: recombinant; tags: N-terminal GST; dsDNA, one strand shown. The method, boiled down:
as §1

The target in the next experiment is T5, ELF3 (Homo sapiens, UniProt P78545 1-371).
T5 sequence: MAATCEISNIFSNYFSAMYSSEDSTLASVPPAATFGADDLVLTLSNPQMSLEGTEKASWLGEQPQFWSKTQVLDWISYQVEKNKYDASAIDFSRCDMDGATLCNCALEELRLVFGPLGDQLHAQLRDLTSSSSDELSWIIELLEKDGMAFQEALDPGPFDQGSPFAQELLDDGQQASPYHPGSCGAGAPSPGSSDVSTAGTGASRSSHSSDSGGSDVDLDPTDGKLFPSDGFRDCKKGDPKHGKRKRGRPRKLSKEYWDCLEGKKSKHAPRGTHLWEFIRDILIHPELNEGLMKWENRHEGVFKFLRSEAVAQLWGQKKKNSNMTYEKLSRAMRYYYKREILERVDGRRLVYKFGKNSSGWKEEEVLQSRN
The conditions noted are these: protein: recombinant; tags: N-terminal GST; dsDNA, one strand shown. Summed up:
as §1

The target of another experiment is CRX (Homo sapiens, UniProt O43186 1-299). The conditions noted are these: protein: recombinant; tags: N-terminal GST; dsDNA, one strand shown. Summed up:
as §1

In another experiment the target is ETV1 (Homo sapiens, UniProt P50549 1-477). Conditions: protein: recombinant; tags: N-terminal GST; dsDNA, one strand shown. The method, boiled down:
as §1

For another experiment, the target named is T6, ERF (Homo sapiens, UniProt P50548 1-548).
T6 sequence: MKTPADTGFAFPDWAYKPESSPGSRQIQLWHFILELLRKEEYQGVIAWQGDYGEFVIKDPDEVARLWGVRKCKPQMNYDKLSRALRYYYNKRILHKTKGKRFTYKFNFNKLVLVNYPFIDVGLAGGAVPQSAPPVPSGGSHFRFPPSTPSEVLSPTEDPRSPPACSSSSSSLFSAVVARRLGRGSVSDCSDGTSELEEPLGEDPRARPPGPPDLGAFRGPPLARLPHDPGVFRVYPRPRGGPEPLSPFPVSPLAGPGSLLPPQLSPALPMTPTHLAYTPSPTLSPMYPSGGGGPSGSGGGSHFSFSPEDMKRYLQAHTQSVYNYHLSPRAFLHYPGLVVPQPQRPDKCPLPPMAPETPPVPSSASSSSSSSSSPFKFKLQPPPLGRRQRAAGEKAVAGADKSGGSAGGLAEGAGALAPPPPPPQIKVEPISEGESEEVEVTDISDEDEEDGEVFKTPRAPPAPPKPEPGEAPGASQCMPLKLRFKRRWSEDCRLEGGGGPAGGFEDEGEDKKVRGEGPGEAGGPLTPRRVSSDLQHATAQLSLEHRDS
Conditions: protein: recombinant; tags: N-terminal GST; dsDNA, one strand shown. Summed up:
as §1

The next experiment addresses T7, ETV3L (Homo sapiens, UniProt Q6ZN32 1-361).
T7 sequence: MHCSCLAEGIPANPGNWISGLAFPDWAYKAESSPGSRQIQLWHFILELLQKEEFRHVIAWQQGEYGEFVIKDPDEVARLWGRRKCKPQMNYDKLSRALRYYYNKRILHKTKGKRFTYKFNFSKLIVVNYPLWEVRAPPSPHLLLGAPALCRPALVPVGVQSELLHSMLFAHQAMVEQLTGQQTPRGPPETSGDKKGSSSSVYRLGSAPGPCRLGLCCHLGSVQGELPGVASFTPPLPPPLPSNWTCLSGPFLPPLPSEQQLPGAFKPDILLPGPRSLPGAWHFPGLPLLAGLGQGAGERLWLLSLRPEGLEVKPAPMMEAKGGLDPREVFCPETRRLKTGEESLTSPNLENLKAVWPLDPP
The conditions noted are these: protein: recombinant; tags: N-terminal GST; dsDNA, one strand shown. The method, boiled down: as §1

A further experiment concerns the target T8, ETS2 (Homo sapiens, UniProt P15036 1-469).
T8 sequence: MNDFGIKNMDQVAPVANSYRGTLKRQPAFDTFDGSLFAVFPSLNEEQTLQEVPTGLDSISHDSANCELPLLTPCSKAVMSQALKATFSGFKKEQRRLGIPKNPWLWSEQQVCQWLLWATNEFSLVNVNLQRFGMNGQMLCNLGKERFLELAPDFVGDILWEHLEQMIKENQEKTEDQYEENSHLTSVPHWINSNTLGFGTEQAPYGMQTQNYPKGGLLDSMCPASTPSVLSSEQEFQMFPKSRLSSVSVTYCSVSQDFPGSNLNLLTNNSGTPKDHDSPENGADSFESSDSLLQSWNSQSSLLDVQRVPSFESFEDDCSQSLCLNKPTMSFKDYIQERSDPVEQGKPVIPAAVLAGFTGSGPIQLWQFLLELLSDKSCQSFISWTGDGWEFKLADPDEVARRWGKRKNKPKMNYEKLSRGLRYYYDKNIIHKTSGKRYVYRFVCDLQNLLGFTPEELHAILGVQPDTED
The conditions noted are these: protein: recombinant; tags: N-terminal GST; dsDNA, one strand shown. The method, boiled down:
as §1

For another experiment, the target named is T9, SPDEF (Homo sapiens, UniProt O95238 1-335).
T9 sequence: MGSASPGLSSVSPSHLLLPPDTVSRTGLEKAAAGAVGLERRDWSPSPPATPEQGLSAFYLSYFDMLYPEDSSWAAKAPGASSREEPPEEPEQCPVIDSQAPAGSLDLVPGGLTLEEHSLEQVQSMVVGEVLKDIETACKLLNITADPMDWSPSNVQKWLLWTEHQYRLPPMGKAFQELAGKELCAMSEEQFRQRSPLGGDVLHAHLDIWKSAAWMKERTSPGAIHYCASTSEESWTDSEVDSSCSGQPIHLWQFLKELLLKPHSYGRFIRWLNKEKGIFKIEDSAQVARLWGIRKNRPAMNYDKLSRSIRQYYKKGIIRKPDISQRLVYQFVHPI
Conditions: protein: recombinant; tags: N-terminal GST; dsDNA, one strand shown. Summed up:
as §1

For a further experiment, the target named is T10, ETV7 (Homo sapiens, UniProt Q9Y603 1-341).
T10 sequence: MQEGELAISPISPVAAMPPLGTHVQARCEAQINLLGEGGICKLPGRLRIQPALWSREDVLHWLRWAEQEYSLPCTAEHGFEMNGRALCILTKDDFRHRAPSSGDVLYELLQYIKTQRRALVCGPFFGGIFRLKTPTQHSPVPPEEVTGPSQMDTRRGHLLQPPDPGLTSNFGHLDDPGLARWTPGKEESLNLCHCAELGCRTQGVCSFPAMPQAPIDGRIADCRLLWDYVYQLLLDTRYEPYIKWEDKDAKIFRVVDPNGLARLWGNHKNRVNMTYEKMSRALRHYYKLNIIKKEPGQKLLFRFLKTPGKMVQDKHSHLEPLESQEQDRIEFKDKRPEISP
The conditions noted are these: protein: recombinant; tags: N-terminal GST; dsDNA, one strand shown. The method, boiled down:
as §1

The target in a further experiment is T11, ELF5 (Homo sapiens, UniProt Q9UKW6-2 1-255).
T11 sequence: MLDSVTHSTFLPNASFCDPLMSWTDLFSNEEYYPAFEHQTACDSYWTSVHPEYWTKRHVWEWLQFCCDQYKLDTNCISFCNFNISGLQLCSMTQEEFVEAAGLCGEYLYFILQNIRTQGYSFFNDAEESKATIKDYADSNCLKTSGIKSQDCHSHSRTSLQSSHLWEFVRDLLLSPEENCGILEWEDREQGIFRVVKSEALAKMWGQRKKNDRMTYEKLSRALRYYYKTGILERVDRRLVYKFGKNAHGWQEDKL
The conditions noted are these: protein: recombinant; tags: N-terminal GST; dsDNA, one strand shown. The method, boiled down: as §1

A further experiment addresses T12, ETV3 (Homo sapiens, UniProt P41162-2 1-143).
T12 sequence: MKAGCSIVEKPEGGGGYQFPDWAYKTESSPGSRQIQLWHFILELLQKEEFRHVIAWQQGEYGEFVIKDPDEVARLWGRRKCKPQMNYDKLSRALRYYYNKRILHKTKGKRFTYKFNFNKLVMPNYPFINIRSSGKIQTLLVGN
The conditions noted are these: protein: recombinant; tags: N-terminal GST; dsDNA, one strand shown. Summed up: as §1

A further experiment concerns the target ETV6 (Homo sapiens, UniProt P41212 1-452). Conditions: protein: recombinant; tags: N-terminal GST; dsDNA, one strand shown. Summed up: as §1

HSF1, sequence (Q00613 whole entry): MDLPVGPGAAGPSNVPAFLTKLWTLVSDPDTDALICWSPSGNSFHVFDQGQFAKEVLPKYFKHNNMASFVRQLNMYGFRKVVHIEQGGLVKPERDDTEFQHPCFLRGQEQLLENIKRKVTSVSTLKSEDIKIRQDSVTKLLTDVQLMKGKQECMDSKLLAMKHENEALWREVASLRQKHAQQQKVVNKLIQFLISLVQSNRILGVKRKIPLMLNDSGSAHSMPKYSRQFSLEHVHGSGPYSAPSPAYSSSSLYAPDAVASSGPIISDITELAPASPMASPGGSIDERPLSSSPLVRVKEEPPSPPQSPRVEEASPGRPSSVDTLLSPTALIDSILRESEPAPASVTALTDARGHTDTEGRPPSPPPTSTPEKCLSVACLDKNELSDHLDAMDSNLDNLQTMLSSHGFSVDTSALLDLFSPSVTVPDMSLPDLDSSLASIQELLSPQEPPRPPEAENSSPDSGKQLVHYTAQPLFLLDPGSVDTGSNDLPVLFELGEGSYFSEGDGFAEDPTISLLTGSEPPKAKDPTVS
ETV6, sequence (P41212 whole entry): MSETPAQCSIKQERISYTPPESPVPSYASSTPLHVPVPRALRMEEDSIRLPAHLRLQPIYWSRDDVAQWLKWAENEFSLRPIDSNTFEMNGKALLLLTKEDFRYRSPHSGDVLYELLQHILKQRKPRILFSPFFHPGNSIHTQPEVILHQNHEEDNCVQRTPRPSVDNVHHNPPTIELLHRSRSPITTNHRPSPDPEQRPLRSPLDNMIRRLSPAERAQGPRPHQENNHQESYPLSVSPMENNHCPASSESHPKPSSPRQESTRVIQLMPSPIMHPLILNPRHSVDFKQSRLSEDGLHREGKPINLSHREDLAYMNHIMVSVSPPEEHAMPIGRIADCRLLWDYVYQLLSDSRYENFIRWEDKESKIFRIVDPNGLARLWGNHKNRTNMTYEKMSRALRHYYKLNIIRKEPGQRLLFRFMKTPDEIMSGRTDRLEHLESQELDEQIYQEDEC
ETV5, sequence (P41161 whole entry): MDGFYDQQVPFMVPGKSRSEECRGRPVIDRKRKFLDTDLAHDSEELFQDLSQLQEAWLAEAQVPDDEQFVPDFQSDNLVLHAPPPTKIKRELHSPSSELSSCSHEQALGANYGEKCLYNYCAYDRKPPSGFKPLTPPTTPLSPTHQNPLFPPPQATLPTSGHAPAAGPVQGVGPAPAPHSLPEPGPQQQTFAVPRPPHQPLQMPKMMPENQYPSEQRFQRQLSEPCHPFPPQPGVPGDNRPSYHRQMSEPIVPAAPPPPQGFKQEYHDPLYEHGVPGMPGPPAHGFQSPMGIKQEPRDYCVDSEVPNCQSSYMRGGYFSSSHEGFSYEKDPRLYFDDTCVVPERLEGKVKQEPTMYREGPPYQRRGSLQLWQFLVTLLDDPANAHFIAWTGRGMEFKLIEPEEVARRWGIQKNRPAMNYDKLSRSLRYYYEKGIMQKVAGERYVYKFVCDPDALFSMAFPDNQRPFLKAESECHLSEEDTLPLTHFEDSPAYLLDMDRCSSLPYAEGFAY
ETV1, sequence (P50549 whole entry): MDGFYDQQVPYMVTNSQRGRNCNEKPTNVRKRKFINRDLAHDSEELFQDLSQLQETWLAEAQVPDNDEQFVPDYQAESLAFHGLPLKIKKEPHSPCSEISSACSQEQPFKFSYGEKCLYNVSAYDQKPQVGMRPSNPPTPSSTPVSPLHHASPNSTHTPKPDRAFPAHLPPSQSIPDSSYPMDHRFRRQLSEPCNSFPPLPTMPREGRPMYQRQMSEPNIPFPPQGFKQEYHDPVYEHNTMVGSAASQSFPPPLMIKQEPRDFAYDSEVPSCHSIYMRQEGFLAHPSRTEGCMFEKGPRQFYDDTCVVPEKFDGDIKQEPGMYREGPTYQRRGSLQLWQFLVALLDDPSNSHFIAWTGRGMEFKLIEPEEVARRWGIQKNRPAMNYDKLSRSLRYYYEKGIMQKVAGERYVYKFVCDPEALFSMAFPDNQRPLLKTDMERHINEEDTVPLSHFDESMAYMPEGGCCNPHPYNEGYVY
ELF4, sequence (Q99607 whole entry): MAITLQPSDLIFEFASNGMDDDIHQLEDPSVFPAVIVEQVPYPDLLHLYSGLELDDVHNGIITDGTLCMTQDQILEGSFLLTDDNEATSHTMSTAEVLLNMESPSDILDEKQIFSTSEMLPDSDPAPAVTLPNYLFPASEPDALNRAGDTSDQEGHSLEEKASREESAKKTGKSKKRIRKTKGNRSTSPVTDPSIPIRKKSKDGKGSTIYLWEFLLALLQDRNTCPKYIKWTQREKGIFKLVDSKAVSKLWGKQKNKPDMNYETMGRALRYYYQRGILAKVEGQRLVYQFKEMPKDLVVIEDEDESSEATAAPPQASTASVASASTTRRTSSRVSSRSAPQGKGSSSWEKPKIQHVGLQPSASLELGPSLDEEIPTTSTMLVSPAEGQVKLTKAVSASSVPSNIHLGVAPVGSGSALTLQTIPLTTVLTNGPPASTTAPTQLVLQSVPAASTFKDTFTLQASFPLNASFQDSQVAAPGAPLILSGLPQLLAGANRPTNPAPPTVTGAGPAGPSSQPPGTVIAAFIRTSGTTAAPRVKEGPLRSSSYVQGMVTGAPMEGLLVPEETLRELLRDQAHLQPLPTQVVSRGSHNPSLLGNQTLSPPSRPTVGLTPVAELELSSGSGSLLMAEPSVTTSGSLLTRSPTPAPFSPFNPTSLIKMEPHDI
CRX, sequence (O43186 whole entry): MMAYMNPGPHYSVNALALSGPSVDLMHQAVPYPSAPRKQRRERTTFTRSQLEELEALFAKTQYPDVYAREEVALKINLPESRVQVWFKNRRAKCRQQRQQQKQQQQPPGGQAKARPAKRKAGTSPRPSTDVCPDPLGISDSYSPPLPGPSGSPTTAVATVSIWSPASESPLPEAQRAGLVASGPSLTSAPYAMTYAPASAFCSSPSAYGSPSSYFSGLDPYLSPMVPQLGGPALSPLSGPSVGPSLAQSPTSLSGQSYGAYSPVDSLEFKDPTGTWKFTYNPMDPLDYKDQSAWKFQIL

Consider TAGTGG, for which the binding signal was 1.21 fold enrichment (6-mer frequency, TF over GST control) in the experiment with FEV; 1.11 fold enrichment (6-mer frequency, TF over GST control) with ETV5; 1.33 fold enrichment (6-mer frequency, TF over GST control) with HSF1; 1.24 fold enrichment (6-mer frequency, TF over GST control) in the experiment with SPIC; 1.15 fold enrichment (6-mer frequency, TF over GST control) in the experiment with ELF4; 1.37 fold enrichment (6-mer frequency, TF over GST control) in the experiment with ELK4. Also, the binding signal with ETV2 was 1.15 fold enrichment (6-mer frequency, TF over GST control); in the experiment with ELF3 it was 1.1 fold enrichment (6-mer frequency, TF over GST control); with CRX it was 1.52 fold enrichment (6-mer frequency, TF over GST control); with ETV1 it was 1.14 fold enrichment (6-mer frequency, TF over GST control); in the experiment with ERF it was 1.18 fold enrichment (6-mer frequency, TF over GST control); with ETV3L, 1.15 fold enrichment (6-mer frequency, TF over GST control). Besides, the binding signal is 1.28 fold enrichment (6-mer frequency, TF over GST control) with ETS2; 1.1 fold enrichment (6-mer frequency, TF over GST control) in the experiment with SPDEF; 1.17 fold enrichment (6-mer frequency, TF over GST control) with ETV7; 1.12 fold enrichment (6-mer frequency, TF over GST control) in the experiment with ELF5; 1.1 fold enrichment (6-mer frequency, TF over GST control) with ETV3; 1.16 fold enrichment (6-mer frequency, TF over GST control) in the experiment with ETV6.
